# Reference: the supplement of paper PMC6555819
# System: VDR:RXRa (NR concentration 270 nM, RXRa partner concentration 90 nM)
# Test: PBM binding z-score (relative to random genomic background probes); higher = stronger binding; sequences stand for … in GC…GCGATTGACAGCGTAGAATGAAGG
# Description: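 Protein-binding microarray (Agilent 4x180K custom design, double-stranded 60-nt probes: 5' GC cap, 34-nt variable region, 24-nt constant primer region; full probe sequence given). Purified or IVT nuclear receptor:RXRα heterodimers (3:1 NR:RXRα, mostly 270:90 nM) or homodimers were incubated for 1 h in PBS with 2% milk and no ligand, then detected with Alexa488 antibodies. Fluorescence from o1-orientation probes (~5 replicates averaged) was converted to z-scores against 500 random hg19 background probes. Variable regions are seed direct-repeat (DR0–DR5) sites, all their single-nucleotide variants and half-site ablations.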
row,Sequence,PBM binding z-score
1,CCTTACGGGTCACTGACAGGTTATTGCATTTGGA,3.93
2,CATACAGGGTCAGCTAGGCCAGAGCAGGGACGGC,3.75
3,TCATGTAGATCAGCAGGTTAAGAAAGCTGGCCAA,0.442
4,ACTATTACTTGAGACGAGGGCAACCGATAGGTTG,0.736
5,CAAATTAGGTCAAAGGTCAAAGTCGAGCCAACCA,6.81
6,CGAACTCGGTCATTGACAGGACAGTGAATAGTAA,0.452
7,AGAATGAGGTTACCAAAGATCAGGGAAACGCTTG,1.37
8,CAGCCTAGGTCAGCGCCAGTATAGGAGGAACGTT,0.303
9,TCTGCTAGGTCAACGATGGTCGGCTAATCTGCTA,1.42
10,CCTTACGGGTCAAGGTTAAAGCACGGGTGGTACG,3.5
11,CCCAGCAGGCCAATCTGGGTCACTCAAGGCTTGA,0.284
12,TGAATGAGGTTATAAGTTCAGGGAACGTTGCAAA,3.67
13,TCATAAAGGTAAAGGTGAAAGTCGAACGATATGA,0.948
14,TCAAGTAGGTTAGGGGCATTCAGAATGGCGTCGA,1.05
15,AGTCAAAGTTCACTAGGTAACGCAAGATTCAGCT,3.39
16,TCTAGATGGTCACGGAGGTCACACACGACGGGTA,6.25
17,CATGCTAGGTCAATGGTCAGCTAAAGCAGCTCGC,1.06
18,ATCTCTAGGTAACCATGTTCAGTGAATGCCGAAC,0.463
19,ATACCAAGGTGATCGTGAGATCGTTGATACTAAC,0.19
20,TTACCAAGGTGAGCTGAGGTCATTGATCCAACTC,5.79

row,Sequence,PBM binding z-score
1,ATCACTAGGTAAAAGTTCAGTGAATCCCGAGGAT,1.34
2,CAAACTAGGTCACAGAGGTCAAAGACCGTGCGTA,7.76
3,AGAATGATGTTACCAAAGATCAGGGAAACGCTTG,-0.205
4,ACTAGCAGGCCAAGTTTGGGTCATTCAAACAAAG,1.07
5,GCTGCTAGGTCAACTGTTGGTCAGCTAAAGCTCG,1.39
6,TCATATAGGTAAAAGGTGAAAGTAGGTGTGGTAA,1.93
7,GGAACGAGGGCAAGGTTGATAGCATCTGTCGACG,0.638
8,ATCGCTAGGTAAAGATAGTTCAGTGAATGCAAAT,0.0952
9,CGTCAAAGTTTAACTAAGGTAACGTAAAGCACGC,0.861
10,ACTAGCAGGCCAAGTTTGGGTCACTCCAACAAAG,0.642
11,CCTTACGGGTCACTGACGGGTTATAGCATTTGGA,3.7
12,ATCGGAAGGTCGAAGGTGAGTATACCCACCCGAA,1.5
13,ACTATTAGTTGACATAGGGCAACCGATACGACGC,0.569
14,ACTATTAGTTGAGACGAGGGCAACCGGTAGGTTG,0.837
15,GGAACGAGGGCAAGTTGCTAGCAGAGTTTGATGG,0.604
16,TCTGCTAGGTCAGTGGGTCAGCTAACGAGCTGCC,1.5
17,CGAACTAGGTAATCCAGGACAGTGAATACATTGA,0.209
18,CCTTACGAGTCACGAGGTTATAGCACGACGAGCG,1.7
19,TAACCAAGGTGAAGGTCGTTGATCCCTCTGTAGA,1.31
20,CTCGAAAGGTCGGTTGAGGAGAGTATACGGATAA,0.954
